NR2F2 inh: NR2F2 transcriptional activity inhibitors, primary screen, cell-based, luciferase reporter, HEK293T, luminescence | COUP transcription factor 2 (Homo sapiens), P24468 | HEK293T NGFI-A luciferase reporter | inhibition, % at 8.6 µM | hit rate 0.7% among 370,000;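 active = inhibition above a per-plate cutoff, mean inhibition of test wells between control levels plus 3 SD, cut at about 38% in these data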;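 note: cells cotransfected with COUP-TFII expression vector driving the NGFI-A reporter; 0% = median of COUP-TF2 test wells and 100% = reporter-only cells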
LRH-1 inv ag: LRH-1 (NR5A2) inverse agonists, primary screen, cell-based, luminescence, HEK293T, StAR-luciferase reporter | Nuclear receptor subfamily 5 group A member 2 (Homo sapiens), O00482 | AID 602396, 2012 | LRH-1 transfected, 24 h | inhibition, % at 3.6 µM | hit rate 0.13% among 360,000;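 active = inhibition above the mean inhibition of all tested compounds plus 3 SD, cut at about 73% in these data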;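 note: 0% = DMSO wells and 100% = reporter-only cells lacking LRH-1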
NCOA1 inh: SRC1 coactivator transcriptional activity inhibitors, primary screen, cell-based, luminescence; Nuclear receptor coactivator 1 (Homo sapiens), Q15788; HEK293 GAL4-SRC1 luciferase reporter; inhibition, % at 3.6 µM; AID 588354, 2011; hit rate 0.12% among 360,000;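 active = inhibition above the campaign mean plus 3 SD, with each screening campaign given its own cutoff, cut at about 60% in these data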;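 note: 0% = DMSO treated cells and 100% = gossypol at 36 µM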
SRC2 inh: inhibition of GAL4-SRC2 driven luciferase reporter, primary screen, SRC2 inhibitor project, cell-based, luminescence. HEK293 GAL4-SRC2 luciferase reporter. AID 651957, 2012. inhibition, % at 9 µM. Nuclear receptor coactivator 2 (Homo sapiens), Q15596. hit rate 0.17% among 370,000;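 active = inhibition above the mean inhibition of all tested compounds plus 3 SD, set per campaign, cut at about 52% in these data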;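 note: 0% = DMSO treated cells and 100% = cells given Gossypol at 36 µM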
NCOA3 inh: SRC3 coactivator transcriptional activity inhibitors, primary screen, cell-based, luminescence; HEK293 GAL4-SRC3 luciferase reporter; Nuclear receptor coactivator 3 (Homo sapiens), Q9Y6Q9; AID 588352, 2011; hit rate 0.17% among 360,000; inhibition, % at 3.6 µM;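 active = inhibition above a per-campaign cutoff, the mean of all compounds plus 3 SD, cut at about 60% in these data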;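 note: 0% = DMSO-treated cells and 100% = gossypol-treated cells at 36 µM; higher means less SRC3-driven luciferase light from the GAL4 reporter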
GalR3 antagonist: GalR3 antagonists in HEK293 cells, primary screen, cell-based, fluorescence readout; hit rate 0.44% among 360,000; HEK293 GalR3-CNG cAMP membrane potential fluorescence; galR3 body fused to GalR1 C-terminus; inhibition, % at 3 µM; Galanin receptor type 3 (Homo sapiens), O60755;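 active = inhibition above the screen-wide average plus 3 SD, cut at about 13% in these data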;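 note: forskolin and galanin both at EC90 stimulate the cells; cAMP rise reported by CNG channel membrane potential dye signal; 0% = forskolin plus galanin with DMSO and 100% = forskolin alone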
GalR3 conf: GalR3 antagonist hit confirmation, cell-based, fluorescence, triplicate | HEK293 GalR3 CNG cAMP biosensor, membrane potential fluorescence; galR3 fused to GalR1 carboxy tail; challenged with forskolin and galanin at EC90 | hit rate 59% among 1,600 | inhibition, % at 3 µM | shares compounds with GalR3 antagonist;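 active = inhibition above the primary screen's cutoff, the mean inhibition of all screened compounds plus 3 SD, cut at about 13% in these data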;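 note: 0% = forskolin plus galanin and 100% = forskolin alone with DMSO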
HEK-CNG parental: nonspecific cAMP agonists in parental HEK-CNG cells, counter-screen for GalR3 antagonist project, cell-based, fluorescence, high throughput | shares compounds with GalR3 antagonist | HEK293-CNG parental cells, cAMP membrane potential fluorescence; normalised: DMSO wells 0%, forskolin wells 100% | activation, % at 3 µM | hit rate 10% among 1,600; in the data active = activation above about 1.3%
Starred values were filed as active, the others as inactive; . = no result shown. Most compounds without a hit are left out; they make up all but 1.1% or so of the library.

SMILES | NR2F2 inh | LRH-1 inv ag | NCOA1 inh | SRC2 inh | NCOA3 inh | GalR3 antagonist | GalR3 conf | HEK-CNG parental
CCNCC(O)c1cccc(O)c1 (stereo not drawn) | -42 | -7 | -23 | -25 | -26 | 54* | 68* | 1
Cc1ccc(/C=C2\C(=O)NC(=O)N(CC3CCCO3)C2=O)s1 (stereo not drawn) | 9 | -15 | -11 | -20 | 2 | 16* | 8 | 0
CCC(=O)N1CCN(CCN=Cc2c(O)n(C)c(=O)n(C)c2=O)CC1 | 0 | -16 | -21 | 9 | 15 | -3 | . | .
O=C(NC(Cc1cnc[nH]1)C(=O)O)c1ccccc1 (stereo not drawn) | -11 | 10 | 5 | -13 | 16 | 13* | 8 | 0
N=C1c2ccccc2CN1NC(=O)c1ccco1 | -48 | 5 | -32 | -31 | 1 | 13* | 2 | 0
CC12CC[C@H]3[C@@H](CCC4(O)C[C@H](O)CCC34/C=N/NC(=O)c3ccc(O)cc3)C1(O)CCC2C1=CC(=O)OC1 (stereo partly drawn) | -2 | -37 | -59 | 3 | 7 | -5 | . | .
COc1ccc(-n2c(O)c(C=NCc3ccc4c(c3)OCO4)c(=O)[nH]c2=O)cc1 | 0 | 6 | 20 | -12 | 1 | 14* | 0 | 0
Cc1nccc2c1[nH]c1ccc(Br)cc12 | -2 | -1 | 17 | 15 | 29 | 1 | . | .
COc1ccccc1N(CC(=O)NC1CCCC1)C(=O)c1cnn(C(C)C)c1 | -34 | -5 | -3 | -10 | -2 | -3 | . | .
CC(=O)OC1CC[C@]2(C#N)[C@H]3CC[C@]4(C)[C@H](C5C=CC(=O)O5)CCC4(O)C3CCC2(O)C1 (stereo partly drawn) | 13 | 20 | 4 | -31 | 32 | 26* | 22* | 1.8*
CC12CC[C@H]3[C@@H](CCC4(O)C[C@H](O)CCC34/C=N/NC(=O)c3ccccc3F)C1(O)CCC2C1=CC(=O)OC1 (stereo partly drawn) | 13 | -35 | -6 | -38 | -2 | 37* | 23* | 0
CCCc1cc(=O)oc2cc(OCC(=O)N3C[C@H]4C[C@@H](C3)c3cccc(=O)n3C4)ccc12 | 8 | -3 | 2 | 9 | 19 | -4 | . | .
Cc1csc(NC(=O)C(Cl)c2ccccc2)n1 (stereo not drawn) (tested in a mixture with another compound) | -5 | -22 | -12 | -34 | 8 | 3 | . | .
O=c1[nH]c2ccccc2n1C1CCN(C(CCc2ccccc2)c2nnnn2-c2ccc3c(c2)OCCO3)CC1 (stereo not drawn) | 4 | 31 | -17 | 21 | 60 | 21* | 17* | 0
Nc1cc(Cl)c2nonc2c1[N+](=O)[O-] | -8 | 14 | -3 | -122 | -18 | 35* | 20* | 1
CCOP(=O)(Cc1cc(C#N)oc1C)OCC | -10 | -3 | -5 | -10 | 16 | 2 | . | .
N#CC(C#N)=NNc1ccc(-n2ccc(C(F)(F)F)n2)cc1 | 10 | 30 | 32 | 0 | 45 | 74* | 80* | 1
CC(C)CC1C(C#N)=C(N)Oc2c1c(=O)oc1ccccc21 (stereo not drawn) | 17 | 7 | -20 | 7 | -23 | -3 | . | .
COc1ccc(CC(=O)N2CCN(C)CC2)cc1 | 18 | 1 | -14 | 10 | 17 | -5 | . | .
CC(C)(C)c1cc([N+](=O)[O-])cc(C(C)(C)C)c1O | 21 | . | . | -11 | . | 90* | 102* | 1
CC12CC[C@H]3[C@@H](CCC4(O)C[C@H](O)CCC34/C=N/NC(=O)c3ccccc3O)C1(O)CCC2C1=CC(=O)OC1 (stereo partly drawn) | -16 | 24 | 4 | -55 | 6 | 30* | 25* | 0
ClCCN(CCCl)c1ccc(C=Cc2ccncn2)cc1 | -30 | -123 | -40 | 2 | -59 | -5 | . | .
CC[C@@]1(O)C(=O)OCc2c1cc1n(c2=O)Cc2cc3c(NC(=O)CN)cccc3nc2-1 | -27 | 46 | 26 | 7 | 44 | -10 | . | .
C[C@]12CC[C@@H](O)C[C@H]1CC[C@@H]1[C@@H]2CC[C@]2(C)C(=O)CC[C@@H]12 | 12 | -9 | 15 | 6 | 6 | 2 | . | .
COc1cc(C(=O)N2C[C@H]3C[C@@H](C2)c2cccc(=O)n2C3)cc(OC)c1OC | -8 | -10 | -13 | -51 | 25 | 4 | . | .
SMILES | NR2F2 inh | LRH-1 inv ag | NCOA1 inh | SRC2 inh | NCOA3 inh | GalR3 antagonist | GalR3 conf | HEK-CNG parental
Cc1ccc(-n2c(O)c(/C=N/c3ncc(Br)cc3Br)c(=O)[nH]c2=O)cc1 | 15 | 7 | 2 | 3 | 15 | 5 | . | .
CCCc1nc2ccc(Br)cc2c(=O)n1-c1ccc([N+](=O)[O-])c(C(F)(F)F)c1 | 18 | 6 | 35 | 6 | 64* | 6 | . | .
O=C(N/N=C/c1c(O)n(CCc2ccc(F)cc2)c(=O)[nH]c1=O)c1ccncc1 | 17 | -7 | 2 | -13 | 11 | 25* | 19* | 0
O=C(N/N=C/c1c(O)n(Cc2ccc(F)cc2)c(=O)[nH]c1=O)c1ccccc1O | -10 | -20 | -27 | 10 | -7 | 13* | 6 | 0
CC(=O)OCC[N+](C)(C)C | -5 | 0 | -4 | 12 | -1 | 44* | 70* | 1
COc1ccc(C(=O)N/N=C/C23CC[C@@H](O)CC2(O)CC[C@@H]2[C@@H]3CCC3(C)C(C4=CC(=O)OC4)CCC23O)cc1 (stereo partly drawn) | -6 | 10 | 6 | -53 | 18 | 34* | 40* | 1
O=C(c1ccc2c(c1)OCO2)C1CCCN(Cc2c(F)cccc2Cl)C1 (stereo not drawn) | 9 | -14 | -78 | 14 | 1 | -5 | . | .
CC1N(O)C2CCCCCC2N1O (stereo not drawn) | 3 | -13 | -8 | -6 | 10 | 4 | . | .

Source: PubChem BioAssay (The Scripps Research Institute Molecular Screening Center)
